# In article PMC4336329 (PLoS ONE, 2015):
# Out of some 310,000 compounds screened, about 14,000 (4.5%) showed an effect of 50% or more. The effect is printed as a negative number. For the sample, strong results were picked, then their nearest neighbours and some compounds at random.
# Molecular target: human ether-à-go-go-related gene (hERG) potassium channel (human, UniProt Q12809)
# Assay: primary screen, population patch clamp on CHO cells stably expressing hERG; higher = less effect of the substance
# 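Also: peak tail current of the secondary pulse compared with the same well before compound.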
# Chain of human ether-à-go-go-related gene (hERG) potassium channel (Q12809 whole entry, looked up): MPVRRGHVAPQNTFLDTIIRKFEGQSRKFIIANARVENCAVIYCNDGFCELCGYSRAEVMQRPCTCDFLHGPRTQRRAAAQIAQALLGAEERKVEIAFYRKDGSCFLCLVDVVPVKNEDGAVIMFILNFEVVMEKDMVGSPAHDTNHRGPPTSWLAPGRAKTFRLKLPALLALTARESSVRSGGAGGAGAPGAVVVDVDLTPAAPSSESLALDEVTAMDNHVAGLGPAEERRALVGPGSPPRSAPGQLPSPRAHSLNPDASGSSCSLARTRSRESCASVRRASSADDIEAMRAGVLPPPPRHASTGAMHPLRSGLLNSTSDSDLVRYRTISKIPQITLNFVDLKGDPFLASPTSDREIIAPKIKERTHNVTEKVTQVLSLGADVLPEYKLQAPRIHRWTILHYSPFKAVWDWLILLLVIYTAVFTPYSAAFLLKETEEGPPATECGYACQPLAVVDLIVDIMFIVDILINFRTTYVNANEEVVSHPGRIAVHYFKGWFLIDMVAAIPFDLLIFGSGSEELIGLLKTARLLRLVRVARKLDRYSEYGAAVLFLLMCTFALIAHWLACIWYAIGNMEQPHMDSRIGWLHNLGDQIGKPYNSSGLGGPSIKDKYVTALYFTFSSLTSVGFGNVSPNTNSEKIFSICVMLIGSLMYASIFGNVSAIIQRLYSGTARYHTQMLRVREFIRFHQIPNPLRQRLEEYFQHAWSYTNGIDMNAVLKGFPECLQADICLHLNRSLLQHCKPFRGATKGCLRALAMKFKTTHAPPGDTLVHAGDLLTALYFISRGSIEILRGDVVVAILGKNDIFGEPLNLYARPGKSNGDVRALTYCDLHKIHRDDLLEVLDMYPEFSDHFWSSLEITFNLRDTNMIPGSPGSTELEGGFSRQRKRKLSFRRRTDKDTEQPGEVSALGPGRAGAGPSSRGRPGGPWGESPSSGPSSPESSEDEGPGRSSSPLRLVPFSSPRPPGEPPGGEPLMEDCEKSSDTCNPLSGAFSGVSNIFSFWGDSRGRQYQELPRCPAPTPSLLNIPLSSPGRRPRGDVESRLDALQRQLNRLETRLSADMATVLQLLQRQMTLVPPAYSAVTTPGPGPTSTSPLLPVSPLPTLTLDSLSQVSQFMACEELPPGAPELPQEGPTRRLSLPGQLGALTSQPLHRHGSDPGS
row,Compound,"hERG current change (%, negative = inhibition) at 10uM"
1,O=C(Nc1ccc(NC(=O)C2CC2)nc1)c1cccs1,14%
2,O=C(NCCN1CCCC1)C1(S(=O)(=O)c2ccc(Cl)cc2)CC1,11.7%
3,C/C(N)=C(/C#N)C(=O)COC(=O)CCS(=O)(=O)c1ccccc1,12.1%
4,CCOC(=O)N1CCN(c2cccc(C)c2C)CC1,-2.36%
5,Br.CCCN(CCC)C1CCc2cccc(O)c2C1 (stereo not shown),-10.6%
6,COc1cc(CNCCc2ccccc2)cc(Cl)c1OCc1ccccc1.Cl,-18.7%
7,Cc1nc2scc(-c3ccccc3)c2c(=O)o1,-12.7%
8,CN(C)CCCN(C(=O)c1cc(Cl)sc1Cl)c1nc2cc3c(cc2s1)OCO3.Cl,-41.9%
9,CCOC(=O)Cc1csc(NC(=O)c2ccc(S(=O)(=O)N3CCCCC3)cc2)n1,-42.2%
10,Cc1ccc(NC(=O)c2cccs2)cc1S(=O)(=O)Nc1cccc(Cl)c1,8.25%
11,O=C(NCCCn1ccnc1)/C(=C\c1cccs1)NC(=O)c1ccco1,-45.1%
12,O=C(CCCc1c[nH]c2ccccc12)Nc1ncccc1O,14.7%
13,CS(=O)(=O)n1nc(-c2ccco2)nc1N,20.3%
14,COc1cc(/C=N/NC(=O)c2nnn(-c3nonc3N)c2C(C)C)ccc1O,-2.72%
15,O=C(c1cccc(S(=O)(=O)Nc2ccccc2F)c1)N1CCN(c2ccccc2F)CC1,-21.5%
16,COc1ccc(N2CCN(C(=O)C3CCCN3S(=O)(=O)c3cccc4nsnc34)CC2)cc1 (stereo not shown),-30.6%
17,C=CCn1c(=N)c(S(=O)(=O)c2ccc(C)c(C)c2)cc2c(=O)n3ccccc3nc21,14.3%
18,CCCN(c1ccccc1F)S(=O)(=O)c1cc(-c2cc(C)no2)ccc1OC,6.91%
19,COc1cc2c(cc1OC)C1(CCCC1)CNC2C.Cl (stereo not shown),-3.04%
20,COc1cccc(CN2CCCCC2c2cccnc2)c1 (stereo not shown),3.01%
21,S=c1[nH]nc(CSCc2ccccc2Cl)n1-c1ccccc1,0.868%
22,COc1cccc(/C=C2\SC(=N)N(c3ccc(F)cc3)C2=O)c1,9.22%

row,Compound,"hERG current change (%, negative = inhibition) at 10uM"
1,COc1cc(CC(=O)NCC2CCCCC2)cc(OC)c1OC,19.6%
2,CCOc1ccccc1NC(=O)[C@@H](NC(=O)c1ccccc1F)C(C)C,-6.35%
3,O=S(=O)(Cc1ccccc1Cl)c1ncn[nH]1,14.2%
4,Cc1nc(SCCc2ccccc2)[nH]c(=O)c1C,19.6%
5,Cc1ccc(Cn2c(=O)c3ccccc3n3c(CCC(=O)NCCN4CCOCC4)nnc23)cc1,-19.5%
6,COc1ccc(C2=CC(c3ccc(C)cc3)n3nnnc3N2)cc1 (stereo not shown),-6.67%
7,O=C(N/N=C/c1cccs1)C1CC(=O)N(c2ccccc2)C1 (stereo not shown),-8.24%
8,O=C(/C=C/c1ccccc1)Nc1sc2c(c1C(=O)O)CCC2,5.92%
9,CCOP(=O)(OCC)c1nc(-c2ccc(Br)cc2)oc1N1CCCCC1,-65.3%
10,CC(C)(CNC(=O)c1cc(-c2ccc(Cl)s2)nc2ccccc12)N1CCOCC1,-55.1%
11,COc1ccc(C(=O)NNC(=O)COc2ccc(Cl)cc2C)cc1S(=O)(=O)N1CCOCC1,-77.1%
12,Cc1nnc(NC(=O)CSc2ccc([N+](=O)[O-])cn2)s1,17.9%
13,CSCCC(NC(=O)COc1ccccc1)C(=O)OCC(=O)c1ccccc1 (stereo not shown),4.14%
14,CNC(=S)N1CCn2cccc2C1c1cccnc1 (stereo not shown),6.45%
15,Cc1nnc(NC(=O)CSc2nnc(C)n2Cc2ccccc2)s1,17.7%
16,COc1ccccc1NC(=O)CN1CCC(C(=O)c2ccc(F)cc2)CC1,-38.5%
17,O=C(/C=C/c1ccc([N+](=O)[O-])cc1)NC1CC2CCC1C2 (stereo not shown),-67.8%
18,Cc1cccc(N2CCN(CC(=O)N(C3CCCC3)C3CCS(=O)(=O)C3)CC2)c1C (stereo not shown),-13.3%
19,COc1ccccc1-c1c(C)nn2c(N3CCN(c4ccccc4OC)CC3)cc(C)nc12,3.75%
20,CCOc1ccccc1CN1CCN(Cc2[nH]c3ccccc3c2C)CC1CCO (stereo not shown),-62.3%
21,S=c1oc(-c2ccncc2)nn1CCc1ccncc1,13%
22,COc1ccc(S(=O)(=O)N2CCOCC2)cc1NC(=O)CSc1nnc2ccccn12,5.54%

row,Compound,"hERG current change (%, negative = inhibition) at 10uM"
1,COc1ccc(CNC(=O)CN2C(=O)CC(c3ccccc3)=Nc3ccccc32)cc1,-8.66%
2,CCOC(=O)c1ccc(NC(=O)c2nc[nH]c2C(=O)N2CCN(c3ccccc3)CC2)cc1,3.29%
3,CN1CCN(C2=Cc3ccccc3Sc3cc(F)c(F)cc32)CC1.CS(=O)(=O)O,-22.5%
4,O=S(=O)(Nc1ccc(Cc2ccncc2)cc1)c1ccc(Cl)cc1,12.4%
5,CN(C)C(CNC(=O)c1cccs1)c1ccco1 (stereo not shown),0.144%
6,CCOC(=O)N1CCN(C(=O)/C(=C\c2cccs2)NC(=O)c2cccs2)CC1,-71.8%
7,O=C(CCC1CCN(C(=O)c2ccco2)CC1)NCc1ccc(F)cc1,-72.6%
8,O=C1NC(=S)S/C1=C/c1ccc(Oc2cnccn2)cc1,20%
9,O=C(CCc1nnc(CCCCc2ccccc2)o1)N1CCN(CCO)CC1,-0.0459%
10,Cc1noc(/C=C/c2cccs2)c1S(=O)(=O)N1CCC(C(=O)NCCCN2CCC(C)CC2)CC1,-83.7%
11,CN(C)C1=NC[C@H](Cc2ccccc2)N1CCCC1CCCCC1,-70.8%
12,OCCCNc1ncnc2oc(-c3ccccc3)c(-c3ccccc3)c12,-13.2%
13,CC(=O)NCCn1c(SCC(=O)OCc2ccccc2)nc2ccccc2c1=O,-60.2%
14,COc1ccc(S(=O)(=O)N2CCOC2CNC(=O)C(=O)NCc2ccc3c(c2)OCO3)cc1 (stereo not shown),-25.6%
15,COc1ccc(CN2C(=NC(=O)CCc3ccccc3)SC3CS(=O)(=O)CC32)cc1 (stereo not shown),3.85%
16,CC(OC(=O)Cc1c[nH]c2ccccc12)C(=O)Nc1ccccc1F (stereo not shown),-11.7%
17,CCc1ccc2[nH]c(=O)c(C(c3nnnn3CC3CCCO3)N3CCCc4ccccc43)cc2c1 (stereo not shown),19.8%
18,CCC(=O)OCC(=O)Nc1cc(S(=O)(=O)N(C)C)ccc1Cl,17.1%
19,COC(=O)C1Sc2[nH]c(=O)sc2C(c2ccc(Cl)cc2)C1C(=O)OC (stereo not shown),-67%
20,CCOC(=O)N1CCC(NCCNC(=O)c2ccc(Cl)cc2)CC1,-57.8%
21,CN(CC(=O)Nc1ccc(N2CCOCC2)cc1)C(=O)CCNC(=O)c1ccc(Br)cc1,3.43%
22,COc1cc(NC(=O)c2ccccc2)ccc1NC(=O)c1cc2ccccc2o1,25.8%

row,Compound,"hERG current change (%, negative = inhibition) at 10uM"
1,CCN(CC)C(=O)Cn1cc(S(=O)(=O)CC(=O)NCc2ccccc2)c2ccccc21,-11.6%
2,COc1cc(Cl)ccc1NC(=O)COc1ccccc1C(=O)NN,-15.4%
3,Cc1cc(F)ccc1N1CCC(N2CCN(C)C(CCO)C2)CC1 (stereo not shown),22.1%
4,Cc1ccc(NS(=O)(=O)c2cccc(C(=O)NCc3ccccn3)c2)cc1,-68.5%
5,O=C(CSc1nnc(-c2ccccc2Br)o1)N1CCN(C(=O)c2ccco2)CC1,-40.9%
6,Cc1cc(C(=O)N/N=C\c2ccc(COc3ccc([N+](=O)[O-])cc3)o2)ccc1[N+](=O)[O-],-7.77%
7,C=CCNC(=S)N1CCN(CCN=CC2=C(O)CC(c3ccco3)CC2=O)CC1 (stereo not shown),-25.8%
8,CCCNS(=O)(=O)c1ccc(OCC(=O)N2CCN(Cc3ccccc3)CC2)cc1,-28.6%
9,COc1ccc(S(=O)(=O)N2CCOCC2)cc1C(=O)N1CCCCC1,-31.6%
10,Cc1ccc(C(=O)N2CCN(c3cc(=O)[nH]nc3-c3ccccc3)CC2)cc1,-41.7%
11,Cc1ccc(C2CC(c3cccs3)=NN2C(=O)CSc2nc(=O)n3cc(C)ccc3n2)cc1 (stereo not shown),-66.6%
12,COc1ccccc1N1CCN(C(=O)CNC(=O)c2cn(-c3ccccc3OC)c(=O)c3ccccc23)CC1,-15.6%
13,OCC1(Cc2ccccc2C(F)(F)F)CCN(Cc2ccccc2)CC1,-41.3%
14,Cc1sc2nc(SCc3ccc(C(=O)O)cc3)n(Cc3ccco3)c(=O)c2c1C,-59.2%
15,Cc1ccc2c(c1)nnn2C1CCN(CC(=O)NCCc2nc3ccccc3[nH]2)CC1,-27.9%
16,COC(=O)c1ccc(C(=O)OC)c(NC(=S)N2CCN(c3ccc(F)cc3)CC2)c1,-24%
17,CN(Cc1ccccc1)C(=O)c1nc2ccccn2c1CNCCCOc1cccnc1,-52.3%
18,CC(C)c1csc(CN2CCN(Cc3ccccc3)C(CCO)C2)n1 (stereo not shown),-26.3%
19,CC(C)Oc1ccc(CN2CCCC(CO)(Cc3ccc(F)cc3)C2)cc1 (stereo not shown),-58.7%
